Screening data from PubChem BioAssay.
HCMV inh = human cytomegalovirus inhibition. HFF cells, HCMV-luciferase reporter, 72 h; stronger effect = lower value. activity change, negative = inhibition, % at 57.5 µM. 410,000 compounds, 4.5% hits. AID 1259415; in the data active = activity change below about -60%; inconclusive = no clear call, values can overlap the other calls; inactive = above about -39%
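Compounds were evaluated in HFFs infected with an HCMV luciferase reporter virus (MOI 1 PFU/cell). Luciferase in lysates collected 72 h post infection served as the replication measure.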
Sm TGR block = blocks Schistosoma mansoni thioredoxin glutathione reductase. AID 485364. purified TGR, DTNB reduction, TNB absorbance 405 nm. Q962Y6. 360,000 compounds, 3% hits. Potency, µM (doses to about 114 µM), inactives show at the highest dose activity change, negative = inhibition, hits mostly inhibitors; note: potency is the fitted concentration of half-maximal effect; nearly all actives have a fitted effect of over 60% in size
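TGR 20 nM + NADPH 100 uM (dispensed conc.), cpd preinc 15 min RT; start with NADPH (500 uM addition) then DTNB (15 mM addition). Kinetic TNB absorbance, 405 nm filter. Four-parameter Hill fit across titration.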
Pf growth 48h = P. falciparum growth inhibition at 48 hours (one generation); P. falciparum luciferase growth in erythrocytes, 48 h; Potency, µM (highest dose often 28.7 µM), without a hit: at the highest dose activity change, negative = inhibition, actives largely listed as inhibitors; 310,000 compounds, 5.9% hits; AID 504832; note: potency is the fitted concentration of half-maximal effect
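Parasite viability was followed by luminescence of a genomically integrated firefly luciferase. Cultures held 0.1% parasitemia at 2% hematocrit (final), incubated under 5% CO2 at 37 C.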
Giardia FBPA inh = inhibitors of Giardia lamblia fructose-1,6-bisphosphate aldolase; A8B2U2; purified Giardia FBPA; Potency, µM (series often up to 59.6 µM), for the others: at the highest dose activity, negative = inhibition, hits mostly inhibitors; 290,000 compounds, 0.71% hits; note: potency is the fitted concentration of half-maximal effect; nearly all actives have a fitted effect of over 55% in size
Target sequence (A8B2U2 whole entry, looked up): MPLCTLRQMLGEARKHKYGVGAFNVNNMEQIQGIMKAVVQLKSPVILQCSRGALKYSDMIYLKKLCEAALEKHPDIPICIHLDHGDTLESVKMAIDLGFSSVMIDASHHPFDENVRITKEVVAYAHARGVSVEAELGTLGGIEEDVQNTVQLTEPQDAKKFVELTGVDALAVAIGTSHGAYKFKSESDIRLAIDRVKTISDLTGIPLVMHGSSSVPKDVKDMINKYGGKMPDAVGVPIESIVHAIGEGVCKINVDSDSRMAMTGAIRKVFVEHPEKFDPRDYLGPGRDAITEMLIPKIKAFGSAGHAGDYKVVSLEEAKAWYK
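Giardia FBPA (40 nM reagent) was preincubated 10 min at RT with compound (up to 57.5 uM final), then substrate plus GAPDH/TPI/NAD/arsenate coupling system with diaphorase/resazurin was added; resorufin fluorescence (525/598 nm) was read after 20 min.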
Pf growth 96h = inhibits malaria parasite growth, 96 h. P. falciparum luciferase reporter growth, 96 h. Potency, µM (highest dose often 28.7 µM), inactives show top-dose activity change, negative = inhibition, hits mostly inhibitors. 320,000 compounds, 6.9% hits. AID 504834; note: potency is the fitted concentration of half-maximal effect
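Infected RBCs, 2% Hct / 0.05% parasitemia final; luciferase-reporter P. falciparum; cpd 96 h, 37 C, 5% CO2; luciferase detection reagent; luminescence.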
Starred values were filed as active, the others as inactive; ? = inconclusive; nt = not tested or not shown; [ ] = remark or other dose. The list is not random: actives were taken first. Their share in the collection is about 14%. Unless noted, calls come from the whole dose curve; as a rule, active = well fitted curve in the direction sought with a large enough effect; inconclusive = small, poorly fitted or top-dose-only effect, or another doubt; inactive = no such curve, though single readings can be large; an effect the other way counts as inactive or inconclusive. % is set by controls: 0 for no effect and ±100 for the full control effect.

SMILES	HCMV inh	Sm TGR block	Pf growth 48h	Giardia FBPA inh	Pf growth 96h
CN(C)/C=N/c1cc(=O)n(C)c(=O)n1Cc1ccccc1	39	-1%	-2%	3%	?
O=C(Nc1ccccc1-c1nc2ccccc2[nH]1)c1ccc(S(=O)(=O)N2CCCCC2)cc1	44	-24%	?	-5%	2.9µM*
COc1cc(-c2nc3cccc(C)n3c2Nc2ccc3c(c2)OCCO3)ccc1O	52	-27%	nt	nt	nt
N=c1n(CC(=O)c2ccc([N+](=O)[O-])cc2)c2ccccc2n1Cc1ccc(Cl)cc1	-13	-4%	?	-2%	?
Cc1ccc(Nc2nc(N)nc(CN3CCN(Cc4ccc5c(c4)OCO5)CC3)n2)cc1C	?	nt	?	5%	22%
CC(O)[C@@]1(O)CC[C@H]2[C@@H]3CC[C@H]4C[C@@H](O)CC[C@]4(C)C3=CC[C@@]21C (some centres undefined)	-14	-17%	?	nt	37%
CCOC(=O)C1=Nc2ccccc2C1=[N+]=[N-]	-100*	-5%	?	-6%	52%
CN(C)CCC(=O)c1ccc2c(c1)OCO2	15	0.63µM*	-13%	-2%	-13%
O=C(CN1C(=O)COc2ccccc21)N(Cc1cccnc1)Cc1cccc(F)c1	48	-2%	?	6%	-4%
CCCCN1CC(N2CCCC2)CS1(=O)=O (centres undefined)	-13	nt	nt	nt	nt
COc1cc(NC(=O)Cn2c(=O)n(Cc3ccccc3Cl)c(=O)c3cc(OC)c(OC)cc32)cc(OC)c1	3	1%	nt	nt	nt
COc1cccc(NC(=S)NCc2ccccc2)c1	50	-25%	?	-5%	3%
COc1cccc(-c2csc(N3CCN(C(=S)NCC(C)C)CC3)n2)c1	-25	12%	13µM*	-7%	15µM*
COC(=O)Nc1ccc(SCC(=O)c2cccc([N+](=O)[O-])c2)cc1	25	?	25%	-5%	19%
COc1ccccc1-c1cc2nc(C)c(CCC(=O)NCCc3ccc(SC)cc3)c(C)n2n1	-31	-6%	nt	nt	nt
N#CC(=C(O)CN1CCN(c2ccccc2F)CC1)c1nc(-c2ccccc2)cs1	-71*	nt	nt	nt	nt
CCC(C(=O)NC1CCCC1)N(C(=O)Cn1nnc(-c2ccc(OC)c(OC)c2)n1)C1CCCCC1 (centres undefined)	-4	0%	9.3µM*	-3%	?
COc1ccc(CN2C(=O)c3ccccc3C2c2nnnn2-c2ccc3c(c2)OCCO3)cc1OC (centres undefined)	-5	nt	nt	nt	nt
O=C(CSc1nnc(-c2ccccc2)n1-c1ccccc1)NCc1ccco1	-2	-1%	-9%	4%	61%
CC(=O)c1ccccc1OCc1ccc(S(=O)(=O)Cc2ccccc2)cc1	-71*	-6%	0%	6%	35%
CCOC(=O)C1C(c2ccc(O)c(O)c2)NC(=S)NC1(O)C(F)(F)F (centres undefined)	-6	-8%	34%	-26%	12µM*
CCCCN(C(=O)c1cc(-c2ccco2)nc2ccccc12)c1c(N)n(CCCC)c(=O)[nH]c1=O	-17	3.5µM*	?	nt	?
NC(=O)c1ccsc1NC(=O)CSc1nncs1	-16	-3%	40%	nt	-16%
CN1C(=O)NC(=O)/C(=C\C=C\c2ccccc2[N+](=O)[O-])C1=O	-99*	?	15%	?	139%
Cc1ccc(CN2CCN(/N=C/c3ccc(C(=O)O)cc3)CC2)cc1	-21	1%	1%	-1%	34%
SMILES	HCMV inh	Sm TGR block	Pf growth 48h	Giardia FBPA inh	Pf growth 96h
Cc1ccc(C(=O)N/C(=C\c2ccc(-c3ccc(Br)cc3)o2)C(=O)NCCCN(C)C)cc1	-101*	-30%	?	-4%	?
COC(=O)CN(C#N)c1nc(NCc2ccccc2)nc(OC)n1	-9	-16%	9.3µM*	7%	?
Clc1ccc(Nc2ccc(NCc3ccccc3)nn2)cc1	50	-9%	4.7µM*	-5%	1.9µM*
O=C(N/N=C/c1cccs1)c1ccc(NC(=O)c2ccccc2Cl)cc1	-65*	-1%	-17%	5%	-9%
Cc1ccc(CNC(=O)Cc2coc3cc(C)cc(C)c23)cc1	-24	-2%	nt	nt	nt
O=C(Nc1nncs1)c1cc(S(=O)(=O)N2CCCCC2)ccc1Cl	-22	11%	-5%	?	12%
CCOc1ccc(NC(=O)c2cccc3ccccc23)cc1	5	-3%	12%	-5%	?
c1ccc(Nc2nc(-c3ccoc3)nc3ccccc23)cc1	nt	nt	nt	-10%	nt
CC(=O)OCCCN1C(=O)c2cccc3cc(Br)cc(c23)C1=O	nt	2%	5%	12%	0%
COc1cccc(NC(=O)CN(C)S(=O)(=O)c2ccc3c(c2)CCC(=O)N3)c1	nt	-4%	17%	3%	7.4µM*
COC(=O)N/N=C/c1ccc(-c2cc(Cl)cc(Cl)c2)o1	-23	2%	?	1%	?
COc1ccccc1-n1cc(-c2ccccc2)c2c(=S)nc[nH]c21	-69*	7%	13µM*	-1%	?
O=C(Nc1nc2cc3c(cc2s1)OCCO3)c1ccco1	-92*	-35%	-39%	nt	-65%
COCC(=O)Nc1cc(C)cn(Cc2ccccc2Cl)c1=O	9	42%	0%	-13%	0.083µM*
O=C(O)c1cccc2nc3ccccc3nc12	-63*	-4%	?	-7%	49%
Cn1c(=O)n(C)c2cc([N+](=O)[O-])c(N3CCN(C(=O)c4ccccc4Cl)CC3)cc21	-78*	13%	-29%	3%	?
O=C(N/N=C/c1ccncc1)c1cccc(NC(=O)c2ccc(Cl)cc2)c1	?	-8%	13µM*	2%	?
COc1cc(C(=S)N2CCCC2)cc(OC)c1O	17	4%	nt	-11%	19%
COc1ccc(CCCNC(=O)C2Cc3c(-c4cccc(C(C)=O)c4)ccnc3O2)cc1 (centres undefined)	-6	nt	nt	nt	nt
Fc1ccc(Cn2nnnc2CN2CCC(n3nnc4cc(C(F)(F)F)ccc43)CC2)cc1	-26	1%	?	-6%	?
O=c1cc(O)c(Cl)c[nH]1	nt	nt	2%	nt	?
Cc1ccc(CNC(=O)c2nn(C)c(C)c2[N+](=O)[O-])cc1	-27	5%	-11%	0%	-11%
CCOC(=O)C1=C(C)NC(C)=C(C(=O)OCC)C1c1ccc([N+](=O)[O-])s1	20	?	?	-7%	13µM*
Cc1ccc(C)c(NC(=O)C2C3CCCC2C3c2ccccc2)c1 (centres undefined)	-23	0%	-6%	5%	12µM*
CC(NC(=O)c1cccs1)C(c1cccs1)N1CCOCC1 (centres undefined)	49	1%	-20%	-5%	2.6µM*
CC1(Cc2ccc(Cl)cc2)C(=O)Nc2ccc(S(=O)(=O)NC3CCCCC3)cc21 (centres undefined)	-19	nt	nt	nt	nt
Cc1ccc[n+](CC(=O)c2ccc(-c3ccccc3)cc2)c1	-68*	-6%	-28%	2%	?
CN(C)c1nc(NCc2ccccc2)nc(N/N=C/c2ccc(Cl)cc2Cl)n1	-3	-16%	?	2%	9.3µM*
